Results reported in PubChem BioAssay (Tox21).
Where “and” joins values, the source holds several entries; their conditions need not be identical. Equal values may be shown once. Inconclusive results are not listed. Values without a mark were called inactive. Calls of active or inactive are those of the source. Calls come from the whole dose curve; as a rule, active = well fitted cell-killing curve with a large enough effect in the repeat runs; inconclusive = weak or mixed curves; inactive = no such curve, though single readings can be large or run the other way. Positions of bridges follow the written chain, without caps; N, C: chain ends. Non-standard residues stand in square brackets, D forms with d. Residues, ends and D or L forms follow the SMILES beside them. *: point of attachment. X1 = CC[C@@H](C)[C@@H](N)C1=N[C@H](C(=O)*)CS1; d(aIle) = CC[C@H](C)[C@@H](N)C(=O)O; dOrn = NCCC[C@@H](N)C(=O)O

test: qHTS assay for identifying genotoxic compounds that show differential cytotoxicity against isogenic chicken DT40 cell lines with known DNA damage response pathways - Rad54/Ku70 mutant cell line (AID 743015); conditions: DT40 Rad54/Ku70 mutant viability, CellTiter-Glo, 40 h; series mostly up to 66.8 µM; activity change, negative = cytotoxicity: at the top concentration; note: nearly all actives have a fitted effect of over 60% in size
% is set by controls: 0 for no effect and ±100 for the full control effect; potency is the fitted concentration of half-maximal effect.

Compound	Potency	activity change, negative = cytotoxicity
CCN(CC)CC#CCOC(=O)C(O)(c1ccccc1)C1CCCCC1 (stereo unspecified)	26.6 µM (active)	
CC(=O)O[C@H]1C[C@@H]2CC[C@@H]3[C@H](CC[C@@]4(C)[C@H]3C[C@H]([N+]3(C)CCCCC3)[C@@H]4OC(C)=O)[C@@]2(C)C[C@@H]1[N+]1(C)CCCCC1		-1.88%
CCN(CC)CCOC[C@H]1O[C@@H](O)[C@H](OCCN(CC)CC)[C@@H](O)[C@@H]1O		1.49%
CN=C(N)NCCC[C@H](N)C(=O)O	inactive	
CSCC[C@H](NC(=O)[C@H](Cc1ccc(OS(=O)(=O)O)cc1)NC(=O)[C@@H](N)CC(=O)O)C(=O)NCC(=O)N[C@@H](Cc1c[nH]c2ccccc12)C(=O)N[C@@H](CCSC)C(=O)N[C@@H](CC(=O)O)C(=O)N[C@@H](Cc1ccccc1)C(N)=O	inactive	
CCOC(=O)COc1ccc2c(=O)cc(-c3ccccc3)oc2c1	29.8 µM (active)	
CC[C@@H](C)[C@H](N)C(=O)O		5.28%
CCCCCCCCCCCC[n+]1ccc2ccccc2c1	0.266 µM (active)	
O=C1CC[C@@H](C(=O)N[C@H]2C[C@@H]2c2ccccc2)N1		2.29%
CC(C)(S)C(=O)N[C@@H](CS)C(=O)O	inactive	
CC(C)(C)C(=O)OCC(=O)[C@H]1CC[C@H]2[C@@H]3CCC4=CC(=O)CC[C@]4(C)[C@H]3CC[C@]12C		7.47%
NC[C@H]1O[C@H](O[C@H]2[C@H](O)[C@@H](O[C@H]3O[C@H](CO)[C@@H](O)[C@H](N)[C@H]3O)[C@H](N)C[C@@H]2N)[C@H](N)C[C@@H]1O		5.96% [at 30.7 µM]
C/C(=C\C(=O)OCCCCCCCCC(=O)O)C[C@@H]1OC[C@H](C[C@@H]2O[C@H]2[C@@H](C)[C@H](C)O)[C@@H](O)[C@H]1O	2.37 µM (active)	
O=[N+]([O-])c1ccc(O)c2ncccc12	5.31 µM (active)	
Cc1cc(Br)ccc1NC(=O)CCl	1.54 µM (active)	
O=P(O)(O)C(O)(Cn1ccnc1)P(=O)(O)O		6.76%

Compound	Potency	activity change, negative = cytotoxicity
CCOc1ccc(S(=O)(=O)O)c2cccnc12		0.219%
FC(F)(F)COCC(F)(F)F		5.17%
CC(=NCc1ccccc1)c1ccccc1O		-0.503%
CC(=O)OCC(=O)[C@@]1(O)CC[C@H]2[C@@H]3CCC4=CC(=O)CC[C@]4(C)C3=CC[C@@]21C		6.64%
O=C(O)/C=C/C(=O)Nc1ccc(S(=O)(=O)Nc2nccs2)cc1		2.98%
Cc1onc(-c2c(F)cccc2Cl)c1C(=O)N[C@@H]1C(=O)N2[C@@H]1SC(C)(C)[C@@H]2C(=O)O	inactive	
O=C(O)c1cc2cc(Cc3cccnc3)ccc2o1		4.31%
CC[C@@H](C)[C@@H](N)C1=N[C@H](C(=O)N[C@@H](CC(C)C)C(=O)N[C@@H](CCC(=O)O)C(=O)N[C@@H](C(=O)N[C@@H]2CCCCNC(=O)[C@@H](CC(N)=O)NC(=O)[C@@H](CC(=O)O)NC(=O)[C@@H](Cc3cnc[nH]3)NC(=O)[C@@H](Cc3ccccc3)NC(=O)[C@@H]([C@H](C)CC)NC(=O)[C@@H](CCCN)NC2=O)[C@@H](C)CC)CS1 (X1-LE[d(aIle)][dK][dOrn][dI][dF][dH][dD][dN]; lactam 4-C)	inactive	
NC(=O)[C@H]1O[C@@H](O)[C@H](O)[C@@H](O)[C@@H]1O		3.31%
CC(C)C[C@H](NC(=O)[C@@H](COC(C)(C)C)NC(=O)[C@H](Cc1ccc(O)cc1)NC(=O)[C@H](CO)NC(=O)[C@H](Cc1c[nH]c2ccccc12)NC(=O)[C@H](Cc1cnc[nH]1)NC(=O)[C@@H]1CCC(=O)N1)C(=O)N[C@@H](CCCN=C(N)N)C(=O)N1CCC[C@H]1C(=O)NNC(N)=O	inactive	
Cc1c(N)nc([C@H](CC(N)=O)NC[C@H](N)C(N)=O)nc1C(=O)N[C@H](C(=O)N[C@H](C)[C@@H](O)[C@H](C)C(=O)N[C@H](C(=O)NCCc1nc(-c2nc(C(=O)NCCCCN=C(N)N)cs2)cs1)[C@@H](C)O)[C@@H](O[C@@H]1O[C@@H](CO)[C@@H](O)[C@H](O)[C@@H]1O[C@H]1O[C@H](CO)[C@@H](O)[C@H](OC(N)=O)[C@@H]1O)c1cnc[nH]1	211 nM (active) and 37.6 nM (active)	
NC(N)=NCCCCN=C(N)N		3.39%
COc1ccc(/C=N/NC(=O)c2ccncc2)c(C(=O)O)c1OC		7.18%
O=C1CCC(c2ccc(-n3ccnc3)cc2)=NN1		6.29%
Cc1cnc(C(=O)O)c[n+]1[O-]	inactive	
